Of roughly 7,900 targets only a part is listed; those with a hit were picked by preference. About 0.6% of all pairs of compound and target were hits.
What was measured:
Experiment in all cases: log2 fold change, soluble protein after heating vs DMSO (PISA); higher = thermal stabilisation; K562 cells, 10 uM, 30 min; active = over 0.2 and 3.5 SD of the protein, either way, in both replicates (recomputed)
[1] = compound: Cc1cccc(CC(=O)N2CCc3c2ccc(-c2cn(C)c4ncnc(N)c24)c3F)n1
In short: (§1)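 K562 cells (2×10^6 cells/mL) were treated with 10 μM compound for 30 min, and aliquots were heated for 3 min over 48°C-58°C. Pooled aliquots were extracted in PBS with 0.5% NP-40 at 4°C, and the supernatant after 21,000xg for 90 min was measured by TMTpro 16plex LC-MS/MS with channel sums equalised. Reported thermal stability, relative to control samples and from duplicates, is a log2 fold change.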

mubritinib = compound: FC(F)(F)c1ccc(/C=C/c2nc(COc3ccc(CCCCn4ccnn4)cc3)co2)cc1 [mubritinib]
In short: as §1

[2] = compound: NC(=O)c1cnc(N[C@@H]2CCCC[C@@H]2N)nc1Nc1cccc(-n2nccn2)c1
In short: as §1

[3] = compound: NC1(c2ccc(-c3nc4ccn5c(=O)[nH]nc5c4cc3-c3ccccc3)cc2)CCC1
In short: as §1

vorinostat = compound: O=C(CCCCCCC(=O)Nc1ccccc1)NO [vorinostat]
In short: as §1

citarinostat = compound: O=C(CCCCCCNC(=O)c1cnc(N(c2ccccc2)c2ccccc2Cl)nc1)NO [citarinostat]
In short: as §1

silmitasertib = compound: O=C(O)c1ccc2c(c1)nc(Nc1cccc(Cl)c1)c1ccncc12 [silmitasertib]
In short: as §1

[4] = compound: O=C1NC(=O)C(c2cnc3ccccn23)=C1c1cn2c3c(cc(F)cc13)CN(C(=O)N1CCCCC1)CC2
In short: as §1

[5] = compound: c1cc(OCCN2CCCCC2)cc(-c2n[nH]c3ccc(-c4nnc[nH]4)cc23)c1
In short: as §1

[6] = compound: Cn1cc(-c2ccc3c(c2)CCN3C(=O)Cc2cccc(C(F)(F)F)c2)c2c(N)ncnc21
In short: as §1

bafetinib = compound: Cc1ccc(NC(=O)c2ccc(CN3CC[C@H](N(C)C)C3)c(C(F)(F)F)c2)cc1Nc1nccc(-c2cncnc2)n1 [bafetinib]
In short: as §1

dasatinib = compound: Cc1nc(Nc2ncc(C(=O)Nc3c(C)cccc3Cl)s2)cc(N2CCN(CCO)CC2)n1 [dasatinib]
In short: as §1

[7] = compound: NC(=O)Nc1cc(-c2cccc(F)c2)sc1C(=O)N[C@H]1CCCNC1
In short: as §1

[8] = compound: NCC(=O)Nc1ccc(-n2nc(C(F)(F)F)cc2-c2ccc3c(ccc4ccccc43)c2)cc1
In short: as §1

entinostat = compound: Nc1ccccc1NC(=O)c1ccc(CNC(=O)OCc2cccnc2)cc1 [entinostat]
In short: as §1

nilotinib = compound: Cc1cn(-c2cc(NC(=O)c3ccc(C)c(Nc4nccc(-c5cccnc5)n4)c3)cc(C(F)(F)F)c2)cn1 [nilotinib]
In short: as §1

[9] = compound: Cc1nc(Nc2n[nH]c3c2CN(C(=O)N[C@H](CN(C)C)c2ccccc2)C3(C)C)c2sccc2n1
In short: as §1

[10] = compound: Cc1ncc(-c2ccnc(Nc3ccc(S(C)(=O)=O)cc3)n2)n1C(C)C
In short: as §1

[11] = compound: Cn1cc(-c2ccc3nnc(C(F)(F)c4ccc5ncccc5c4)n3n2)cn1
In short: as §1

tipifarnib = compound: Cn1cncc1[C@@](N)(c1ccc(Cl)cc1)c1ccc2c(c1)c(-c1cccc(Cl)c1)cc(=O)n2C [tipifarnib]
In short: as §1

Measured: log2 fold change

TBC1D2 (UniProt Q9BYX2)
inactive: [1] 0.213 | mubritinib -0.085 | [2] -0.078 | [3] -0.181 | vorinostat -0.022 | citarinostat -0.026 | silmitasertib 0.26 | [4] 0.058 | [5] -0.202

TDP1 (UniProt Q9NUW8)
inactive: [6] -0.1

SMDT1 (UniProt Q9H4I9)
Chain of UniProt Q9H4I9 (Q9H4I9 whole entry, looked up): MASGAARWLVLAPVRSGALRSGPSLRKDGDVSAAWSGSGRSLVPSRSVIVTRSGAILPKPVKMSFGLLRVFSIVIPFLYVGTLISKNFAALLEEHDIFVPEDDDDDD
inactive: bafetinib -0.138 | [1] 0.006 | dasatinib 0.005 | [6] 0.137 | mubritinib 0.068 | [7] -0.062 | [2] 0.032 | [3] -0.061 | [8] -0.039 | entinostat 0.01 | vorinostat -0.038 | citarinostat 0.002 | silmitasertib 0.041 | [4] -0.011 | [5] -0.001

SP2 (UniProt Q02086)
Chain of UniProt Q02086 (Q02086 whole entry, looked up): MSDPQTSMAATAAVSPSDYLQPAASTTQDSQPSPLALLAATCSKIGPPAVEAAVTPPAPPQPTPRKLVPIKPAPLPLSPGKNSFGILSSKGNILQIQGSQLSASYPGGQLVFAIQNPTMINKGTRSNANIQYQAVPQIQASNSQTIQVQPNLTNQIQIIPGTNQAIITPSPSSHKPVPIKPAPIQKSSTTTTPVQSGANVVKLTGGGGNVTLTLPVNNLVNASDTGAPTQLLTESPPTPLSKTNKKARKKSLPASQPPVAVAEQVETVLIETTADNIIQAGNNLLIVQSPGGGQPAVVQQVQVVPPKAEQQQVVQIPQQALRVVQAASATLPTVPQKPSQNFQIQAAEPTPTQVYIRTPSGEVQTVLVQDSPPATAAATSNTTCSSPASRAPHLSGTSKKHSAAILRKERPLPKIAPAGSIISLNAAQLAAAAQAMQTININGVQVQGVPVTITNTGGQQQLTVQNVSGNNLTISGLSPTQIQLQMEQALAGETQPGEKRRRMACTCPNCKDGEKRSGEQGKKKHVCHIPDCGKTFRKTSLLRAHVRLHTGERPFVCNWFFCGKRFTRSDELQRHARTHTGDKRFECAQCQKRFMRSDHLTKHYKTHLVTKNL
inactive: dasatinib 0.001 | [7] 0.164 | [2] -0.144 | entinostat -0.018 | citarinostat -0.063 | [5] -0.293

THAP9 (UniProt Q9H5L6)
Chain of UniProt Q9H5L6 (Q9H5L6 whole entry, looked up): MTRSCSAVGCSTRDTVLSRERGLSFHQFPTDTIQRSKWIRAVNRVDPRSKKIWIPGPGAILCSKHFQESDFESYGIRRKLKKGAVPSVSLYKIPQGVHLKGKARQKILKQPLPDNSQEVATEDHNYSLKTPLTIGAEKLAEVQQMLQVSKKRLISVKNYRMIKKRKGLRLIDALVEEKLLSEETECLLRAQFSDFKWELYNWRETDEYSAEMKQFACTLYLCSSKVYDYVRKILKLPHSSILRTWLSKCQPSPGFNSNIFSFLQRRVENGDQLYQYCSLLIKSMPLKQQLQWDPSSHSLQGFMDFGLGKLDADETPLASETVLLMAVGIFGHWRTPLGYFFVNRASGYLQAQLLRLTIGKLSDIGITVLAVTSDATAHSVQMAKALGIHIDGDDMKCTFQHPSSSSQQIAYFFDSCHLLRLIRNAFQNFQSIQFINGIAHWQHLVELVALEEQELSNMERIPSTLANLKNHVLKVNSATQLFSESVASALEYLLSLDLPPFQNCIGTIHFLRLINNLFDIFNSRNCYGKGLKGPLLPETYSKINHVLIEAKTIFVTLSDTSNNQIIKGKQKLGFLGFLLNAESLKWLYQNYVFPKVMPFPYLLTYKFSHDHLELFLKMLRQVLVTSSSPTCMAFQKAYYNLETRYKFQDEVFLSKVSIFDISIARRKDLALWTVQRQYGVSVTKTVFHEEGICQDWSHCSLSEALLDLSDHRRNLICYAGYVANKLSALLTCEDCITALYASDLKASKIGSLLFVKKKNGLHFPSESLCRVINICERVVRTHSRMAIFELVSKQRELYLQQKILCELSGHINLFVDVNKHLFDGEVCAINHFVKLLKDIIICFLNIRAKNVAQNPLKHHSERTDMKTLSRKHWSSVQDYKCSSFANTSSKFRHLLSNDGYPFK
inactive: bafetinib 0.191 | nilotinib 0.03 | [9] -0.009 | dasatinib -0.082 | [10] -0.04 | [6] 0.119 | [11] 0.072 | mubritinib 0.17 | [2] 0.021 | [3] 0.024 | silmitasertib 0.049

SNRK (UniProt Q9NRH2)
inactive: dasatinib -0.061 | tipifarnib -0.079 | [7] -0.19 | entinostat -0.046 | citarinostat 0.26 | [5] 0.325

SLC39A1 (UniProt Q9NY26)
Chain of UniProt Q9NY26 (Q9NY26 whole entry, looked up): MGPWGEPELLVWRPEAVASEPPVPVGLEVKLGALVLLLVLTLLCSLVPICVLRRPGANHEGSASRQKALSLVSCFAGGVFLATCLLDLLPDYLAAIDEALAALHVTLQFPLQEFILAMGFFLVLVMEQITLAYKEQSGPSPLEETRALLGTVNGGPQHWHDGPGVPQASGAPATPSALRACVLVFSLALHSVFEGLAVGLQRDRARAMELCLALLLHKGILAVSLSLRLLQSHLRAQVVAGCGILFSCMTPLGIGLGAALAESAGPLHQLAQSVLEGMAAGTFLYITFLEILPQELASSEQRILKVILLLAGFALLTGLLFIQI
inactive: [1] 0.116 | [6] -0.17 | vorinostat 0.181

TAF6L (UniProt Q9Y6J9)
Chain of UniProt Q9Y6J9 (Q9Y6J9 whole entry, looked up): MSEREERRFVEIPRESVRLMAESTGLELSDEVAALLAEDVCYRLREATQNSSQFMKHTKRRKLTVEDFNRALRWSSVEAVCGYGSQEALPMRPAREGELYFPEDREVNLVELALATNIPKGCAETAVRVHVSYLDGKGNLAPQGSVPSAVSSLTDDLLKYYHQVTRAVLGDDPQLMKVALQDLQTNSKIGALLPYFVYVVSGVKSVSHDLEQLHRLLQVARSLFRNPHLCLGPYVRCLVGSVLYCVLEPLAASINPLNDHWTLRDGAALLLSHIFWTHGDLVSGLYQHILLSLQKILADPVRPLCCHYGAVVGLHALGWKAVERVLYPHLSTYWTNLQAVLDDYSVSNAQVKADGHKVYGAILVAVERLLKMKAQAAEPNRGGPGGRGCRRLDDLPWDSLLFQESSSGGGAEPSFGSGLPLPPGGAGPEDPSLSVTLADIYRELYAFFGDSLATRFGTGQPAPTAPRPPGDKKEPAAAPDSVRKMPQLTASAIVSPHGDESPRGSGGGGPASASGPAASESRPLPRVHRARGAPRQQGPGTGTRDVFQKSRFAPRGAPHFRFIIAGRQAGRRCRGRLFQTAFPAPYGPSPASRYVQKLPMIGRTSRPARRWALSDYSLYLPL
inactive: [1] -0.078 | nilotinib 0.032 | [9] -0.048 | dasatinib -0.224 | [10] 0.046 | [6] -0.106 | [11] -0.018 | tipifarnib 0.055 | mubritinib 0.104 | [7] -0.038 | [2] -0.067 | [3] -0.061 | entinostat 0.033 | vorinostat 0.248 | silmitasertib 0.303

TBP (UniProt P20226)
inactive: bafetinib -0.039 | nilotinib 0.008 | [9] 0.093 | dasatinib 0.104 | [10] 0.079 | [6] -0.112 | [11] 0.036 | tipifarnib 0.013 | mubritinib 0.004 | [2] 0.095 | [3] 0.015 | [8] 0.033 | citarinostat 0.013 | silmitasertib 0.183 | [4] -0.025 | [5] -0.041

TC2N (UniProt Q8N9U0)
inactive: nilotinib 0.052 | dasatinib 0.068 | [10] -0.024 | [11] -0.153 | mubritinib 0.176 | [2] 0.015 | [3] -0.067 | [8] -0.13 | silmitasertib -0.186
active: [9] -0.71

TM7SF2 (UniProt O76062)
inactive: nilotinib -0.113 | [9] -0.059 | dasatinib -0.25 | [10] 0.018 | [6] 0.035 | [11] 0.046 | tipifarnib -0.067 | [7] 0.057 | [8] -0.276 | entinostat 0.119

SLC8B1 (UniProt Q6J4K2)
inactive: bafetinib -0.149 | [1] 0.006 | dasatinib -0.012 | [6] -0.019 | [11] 0.103 | tipifarnib 0.058 | [2] -0.078 | [8] 0.034 | vorinostat -0.031

SMARCB1 (UniProt Q12824)
inactive: [1] -0.277 | dasatinib -0.059 | [6] -0.122 | [7] -0.023 | [8] -0.261 | entinostat -0.005 | vorinostat -0.158 | citarinostat -0.171 | [5] -0.103

TMBIM6 isoform 2 (UniProt P55061)
inactive: bafetinib -0.135 | nilotinib -0.158 | [9] 0.028 | dasatinib -0.081 | [10] -0.037 | [6] 0.063 | [11] -0.073 | tipifarnib -0.269 | mubritinib 0.036 | [7] 0.027 | [2] -0.119 | [3] 0.189 | [8] -0.015 | entinostat 0.044 | citarinostat 0.05 | silmitasertib -0.206 | [4] -0.089 | [5] -0.067

SLC35B4 (UniProt Q969S0)
inactive: bafetinib -0.12 | nilotinib 0.027 | [9] 0.016 | [10] 0.1 | mubritinib 0.032 | [7] -0.006 | [2] -0.052 | [3] -0.094 | [8] -0.072 | entinostat -0.002 | citarinostat -0.009 | silmitasertib -0.034 | [4] -0.069 | [5] -0.06

TCOF1 isoform 3 (UniProt Q13428)
inactive: [1] -0.005 | [11] -0.419 | [7] 0.283 | entinostat 0.008 | vorinostat 0.205 | citarinostat 0.105 | [4] 0.067 | [5] -0.146

TAOK2 (UniProt Q9UL54)
Chain of UniProt Q9UL54 (Q9UL54 whole entry, looked up): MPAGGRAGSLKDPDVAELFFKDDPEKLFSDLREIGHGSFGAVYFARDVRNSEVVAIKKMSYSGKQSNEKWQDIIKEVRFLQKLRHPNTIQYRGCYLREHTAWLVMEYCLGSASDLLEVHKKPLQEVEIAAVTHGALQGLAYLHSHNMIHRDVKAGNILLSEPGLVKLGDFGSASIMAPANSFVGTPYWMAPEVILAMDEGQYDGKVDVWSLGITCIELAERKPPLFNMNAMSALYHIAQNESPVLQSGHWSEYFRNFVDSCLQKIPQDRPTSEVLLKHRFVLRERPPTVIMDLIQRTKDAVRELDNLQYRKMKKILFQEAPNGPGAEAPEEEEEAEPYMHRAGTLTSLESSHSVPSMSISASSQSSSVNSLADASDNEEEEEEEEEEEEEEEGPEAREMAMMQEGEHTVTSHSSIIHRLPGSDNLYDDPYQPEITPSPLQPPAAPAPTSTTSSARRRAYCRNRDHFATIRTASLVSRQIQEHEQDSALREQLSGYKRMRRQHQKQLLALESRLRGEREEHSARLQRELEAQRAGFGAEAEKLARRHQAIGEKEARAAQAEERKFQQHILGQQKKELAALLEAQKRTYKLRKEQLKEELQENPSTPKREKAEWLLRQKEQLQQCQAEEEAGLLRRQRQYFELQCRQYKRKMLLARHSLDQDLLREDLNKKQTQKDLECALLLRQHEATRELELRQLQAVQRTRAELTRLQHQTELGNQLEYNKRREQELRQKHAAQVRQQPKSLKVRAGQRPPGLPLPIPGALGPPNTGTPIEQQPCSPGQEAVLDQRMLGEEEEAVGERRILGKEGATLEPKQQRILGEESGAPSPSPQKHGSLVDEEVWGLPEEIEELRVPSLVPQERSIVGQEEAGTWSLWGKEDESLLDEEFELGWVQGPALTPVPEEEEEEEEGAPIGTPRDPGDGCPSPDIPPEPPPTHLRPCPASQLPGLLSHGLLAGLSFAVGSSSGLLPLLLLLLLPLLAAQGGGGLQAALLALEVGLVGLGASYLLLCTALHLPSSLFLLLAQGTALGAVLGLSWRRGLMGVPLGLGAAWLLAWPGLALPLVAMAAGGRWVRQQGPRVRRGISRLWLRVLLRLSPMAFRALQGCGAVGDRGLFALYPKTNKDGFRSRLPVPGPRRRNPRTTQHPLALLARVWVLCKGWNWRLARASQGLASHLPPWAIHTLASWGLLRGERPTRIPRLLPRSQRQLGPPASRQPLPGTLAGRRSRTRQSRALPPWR
inactive: [1] 0.092 | nilotinib -0.032 | [9] 0.048 | [10] -0.028 | [11] -0.093 | tipifarnib 0.014 | mubritinib 0.01 | [3] -0.01 | vorinostat 0.081 | citarinostat 0.056 | silmitasertib -0.009 | [4] 0.184 | [5] 0.12

SLC35F6 (UniProt Q8N357)
inactive: bafetinib -0.208 | nilotinib -0.037 | [9] -0.13 | dasatinib 0.078 | [10] 0.143 | [6] 0.049 | [11] 0.052 | tipifarnib 0.01 | mubritinib 0.072 | [7] -0.068 | [2] 0.045 | [3] -0.161 | [8] 0.005 | entinostat -0.185 | citarinostat -0.026 | silmitasertib 0.023 | [4] 0.074 | [5] 0.025

SPAG9 isoform 4 (UniProt O60271)
inactive: bafetinib -0.301 | nilotinib 0.073 | [9] -0.118 | [10] 0.022 | [6] -0.072 | [11] 0.11 | mubritinib 0.074 | [7] -0.101 | [2] -0.164 | [3] -0.09 | [8] -0.199 | entinostat 0.034 | citarinostat -0.048 | silmitasertib 0.014 | [5] -0.017

SLC9A6 isoform 3 (UniProt Q92581)
inactive: bafetinib -0.096 | dasatinib 0.065 | [6] 0.048 | tipifarnib 0.028 | [2] 0.009 | citarinostat -0.066 | [5] 0.172

SLC29A3 (UniProt Q9BZD2)
inactive: bafetinib -0.111 | nilotinib -0.055 | [9] 0.127 | dasatinib -0.059 | [10] 0.012 | [6] 0.167 | [11] 0.102 | tipifarnib 0.035 | mubritinib 0.005 | [7] -0.098 | [2] -0.124 | [3] -0.304 | [8] 0.04 | entinostat -0.022 | citarinostat -0.123 | silmitasertib 0.047 | [4] 0.142 | [5] -0.033

SREBF1 isoform 4 (UniProt P36956)
Chain of UniProt P36956 (P36956 whole entry, looked up): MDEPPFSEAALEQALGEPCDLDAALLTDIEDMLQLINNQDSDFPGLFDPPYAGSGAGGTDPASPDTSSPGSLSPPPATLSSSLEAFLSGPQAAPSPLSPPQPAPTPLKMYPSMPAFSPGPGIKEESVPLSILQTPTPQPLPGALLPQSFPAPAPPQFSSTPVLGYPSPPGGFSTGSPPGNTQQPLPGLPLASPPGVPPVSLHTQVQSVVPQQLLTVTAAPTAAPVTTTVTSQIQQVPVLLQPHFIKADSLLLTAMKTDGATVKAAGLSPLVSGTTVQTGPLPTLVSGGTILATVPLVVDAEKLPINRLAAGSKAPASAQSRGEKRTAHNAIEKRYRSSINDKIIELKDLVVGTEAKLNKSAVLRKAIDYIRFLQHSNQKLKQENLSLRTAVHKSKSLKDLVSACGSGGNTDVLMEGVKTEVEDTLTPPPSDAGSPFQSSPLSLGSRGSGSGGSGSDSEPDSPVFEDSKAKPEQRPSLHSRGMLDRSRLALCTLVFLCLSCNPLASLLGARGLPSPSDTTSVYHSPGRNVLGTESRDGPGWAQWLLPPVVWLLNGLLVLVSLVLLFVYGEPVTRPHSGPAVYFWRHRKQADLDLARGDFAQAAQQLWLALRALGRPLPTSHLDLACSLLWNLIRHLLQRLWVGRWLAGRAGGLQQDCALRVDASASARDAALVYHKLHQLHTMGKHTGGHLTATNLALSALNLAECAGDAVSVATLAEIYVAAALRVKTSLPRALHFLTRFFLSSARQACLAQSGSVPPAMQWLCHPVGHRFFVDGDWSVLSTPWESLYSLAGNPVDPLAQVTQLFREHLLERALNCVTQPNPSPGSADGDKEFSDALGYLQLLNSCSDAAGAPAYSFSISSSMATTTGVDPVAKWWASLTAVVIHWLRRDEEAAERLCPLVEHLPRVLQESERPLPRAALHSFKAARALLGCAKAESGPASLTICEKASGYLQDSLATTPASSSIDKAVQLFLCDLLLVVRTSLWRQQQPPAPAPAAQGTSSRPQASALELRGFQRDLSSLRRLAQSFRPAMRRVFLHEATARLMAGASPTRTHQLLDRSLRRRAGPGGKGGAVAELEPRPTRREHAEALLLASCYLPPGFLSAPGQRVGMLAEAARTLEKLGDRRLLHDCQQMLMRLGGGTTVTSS
active: [3] -0.565
inactive: bafetinib -0.357 | dasatinib -0.043 | mubritinib -0.004 | citarinostat 0.095 | silmitasertib 0.01 | [4] 0.057 | [5] 0.007

SLC35A1 (UniProt P78382)
inactive: bafetinib 0.005 | nilotinib -0.009 | [9] -0.055 | dasatinib 0.036 | [10] -0.02 | [6] 0.03 | [11] 0.067 | tipifarnib -0.022 | mubritinib 0.049 | [7] -0.05 | [2] -0.015 | [3] -0.069 | [8] 0.1 | entinostat -0.065 | citarinostat 0.047 | silmitasertib 0.021 | [4] 0.028 | [5] -0.106

TANGO6 (UniProt Q9C0B7)
inactive: bafetinib 0.033 | nilotinib -0.018 | [9] -0.066 | dasatinib -0.216 | [10] -0.006 | [6] 0.083 | [11] -0.048 | tipifarnib -0.067 | mubritinib 0.042 | [7] -0.007 | [2] -0.002 | [3] -0.167 | entinostat 0.035 | citarinostat -0.071 | silmitasertib 0.084 | [4] 0.017 | [5] -0.089

— the supplement of paper PMC10849652
